The sample as a whole holds a higher share of hits than the screen did.
Tg IFNy HTS: blocks Toxoplasma gondii growth in the presence of IFN-gamma. Toxoplasma gondii growth in IFN-gamma-treated host cells; stronger effect = lower value. activity change, negative = inhibition, % (no concentration beside the values). hit rate 3.8% among 69,000; in the data active = activity change below about -70%, passing the limit was not always enough;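 also: host cells are HeLa cells infected with Toxoplasma gondii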
Starred values were filed as active, the others as inactive; i = inactive.

SMILES	Tg IFNy HTS
CCCn1cc(CNC(=O)Cc2ccccn2)cn1	5.2
Cc1onc(-c2ccccc2)c1CNC(=O)c1ccccc1	29.2
Fc1ccccc1-n1cc(-c2ccnc(NCc3ccon3)n2)cn1	-76.0*
CC1=NOC(C(=O)N2CCC(c3n[nH]c(=O)n3Cc3ccccc3)CC2)C1 (configuration not stated)	4.8
CCn1nc(C)c(Br)c1C(=O)Sc1ccc(C(F)(F)F)cc1	-13.0
CCOc1ccc2[nH]c(=O)c(CN3CCCCC3c3nc(C)no3)cc2c1 (configuration not stated)	2.0
c1ccc(-c2nnc(-c3csc(-c4cccnc4)n3)o2)cc1	302.6
CN(C)c1cccc(C(=O)N2CCc3c([nH]c4ccccc34)C2c2ccccc2)c1 (configuration not stated)	-111.3*
COc1cccc(-c2nc(C)c(-c3ccc(SCCN4CCOCC4)nn3)s2)c1	-0.2
CCOc1ccc(C2(c3ccc(Cl)cc3)CCCC2)cc1	18.1
CNC(=O)c1ccc(-c2nc(CN3CCN(S(=O)(=O)c4c(C)cc(C)cc4C)CC3)c(C)o2)cc1	-96.4*
CC(C)(C)NCC(O)COc1ccccc1C(=O)CCc1ccccc1 (configuration not stated)	-30.2
NCC1Cc2c(ccc3cc(-c4ccncc4)ccc23)O1 (configuration not stated)	-85.6*
CCN(CC)CC1CCN(c2ncc3ncnc(Nc4ccc(F)c(Cl)c4)c3n2)CC1	4.0
CC(C)CN1C(=O)CCc2cc(NS(=O)(=O)c3ccccc3Cl)ccc21	9.0
COc1ccc(-c2ccccc2)cc1NCc1cc2cc(OC)c(OC)cc2[nH]c1=O	2.1
CCOC(=O)Nc1ccc2c(c1)NC(=O)CC2c1cc(C(C)C)no1 (configuration not stated)	-7.6
COc1ccc2c3c([nH]c2c1)C1(NCC3)C(=O)Nc2ccccc21 (configuration not stated)	38.2
CC1CCC2(CC1)NC(=O)N(CC(=O)Nc1nc(C(C)C)cs1)C2=O (configuration not stated)	9.6
CC(C)c1cc(C2CCN(C(=O)c3cccc(N4CCNC4=O)c3)CC2)[nH]n1	33.7
O=C(CCn1c(CO)nc2ccccc21)N1C[C@@H]2[C@@H]3CC[C@@H](C3)[C@@H]2C1	-2.2
COc1ccc(CC(=O)NCCc2csc(-c3ccccc3)n2)cc1	i
Cn1c(CCC(=O)Nc2cccc(Cn3cncn3)c2)nc2cc(Cl)ccc21	20.5
Cc1cccc(CNC2=NCCNC23CCN(S(=O)(=O)c2cc(C)cc(C)c2)CC3)c1	-1.8
Clc1ccc2sc(SCc3c(Cl)cccc3Cl)nc2c1	51.6
SMILES	Tg IFNy HTS
O=C(Cn1ncc2c(N3CCN(c4ccccn4)CC3)ncnc21)NC1CCCCCC1	-52.3
CN(C)CC1(O)CCCN(C(=O)c2cnc3ccccn3c2=O)C1 (configuration not stated)	4.8
COc1ccc(-c2ccc(N)nc2)c(C)c1	5.5
O=C1NCC[C@]12CN(Cc1ccco1)C[C@H]2c1ccccc1	-0.5
CCc1ccc(N(C(=O)c2ccc(OC)cc2)C2(C(=O)NCc3ccccc3)CCN(C(C)=O)CC2)cc1	-16.7
CCC[C@H](NC(=O)[C@@H]1[C@H]2CCC[C@H]2CN1C(=O)[C@@H](NC(=O)[C@@H](NC(=O)c1cnccn1)C1CCCCC1)C(C)(C)C)C(=O)C(=O)NC1CC1	-73.9*
COc1ccc2c3c(n(C)c2c1)[C@H](CO)N(C(=O)Nc1ccc(F)cc1)CC31CCN(S(=O)(=O)c2cccc(C)c2)CC1	-74.1*
Cc1nnc(NC(=O)CSc2ccccn2)s1	10.4
O=C(CCn1nnc2ccccc21)Nc1nnc(-c2ccc3c(c2)OCO3)s1	-103.0*
C=CC(=O)Nc1cccc(Oc2nc(Nc3ccc(N4CCN(C)CC4)cc3OC)ncc2Cl)c1	-66.9
COc1cccc(N(Cc2nc(-c3cccc(Cl)c3)oc2C)S(=O)(=O)c2ccccc2)c1	-35.0
CCNC(=O)c1nc(-c2ccc(Cl)cc2)n2c1CCCCC2	-6.6
CCOc1ccc2nc(SCC(=O)OC(C)C)c(C)cc2c1	14.9
O=C(c1cc2cccnc2n(Cc2ccc(F)cc2)c1=O)N1CCCC1	49.9
CC1Oc2ccc(S(=O)(=O)Nc3ccc4c(c3)ncn4CCO)cc2NC1=O (configuration not stated)	15.9
Cc1oc(-c2ccc(C(=O)N(C)Cc3ccccc3)cc2)nc1CN1CCN(c2ccccc2)CC1	-94.0*
Cc1cc(=O)n(CC(=O)NCCN2C(=O)CSC2=O)c2ccccc12	9.9
COc1cccc(-c2ccc3c(c2)O[C@@H](CN(C)Cc2cccnc2)[C@H](C)CN([C@@H](C)CO)S3(=O)=O)c1	-95.2*
CCc1ccc2oc(=O)cc(CN3CCN(Cc4nc(-c5ccccc5Cl)oc4C)CC3)c2c1	8.5
Cc1ccc(-n2c(SCc3nc(-c4ccccc4C)oc3C)nc3c(=O)[nH]cnc32)cc1	108.7
CC(C)C(=O)N1CCOCC2(CN(Cc3ccc(N(C)C)nc3)CCO2)C1 (configuration not stated)	-0.6
Cc1nc(-c2ccc(CNC(=O)c3cc(CC(C)C)nn3C)cc2)no1	-77.8*
COc1ccc(-c2nc(Cn3c(=O)c4c(C)cc(C)nc4n(-c4ccccc4OC)c3=O)c(C)o2)cc1	23.0
Cc1cc(-c2cc3c(n(Cc4cccnc4)c2=O)CCN(C(=O)c2snnc2C)C3)ccc1F	-44.5
CC(=O)Nc1cccc(-n2ccnc2-c2ccnc(C(C)C)n2)c1	-60.7
SMILES	Tg IFNy HTS
Cc1ccccc1-c1noc(CCC(=O)NCc2cc(C(C)(C)C)n[nH]2)n1	-9.5
CC1=CC[C@@H]2CN(Cc3cccc(OCCO)c3)C[C@@H]2C1	-9.8
COc1c(C)c2c(c(O)c1C/C=C(/C)CCC(=O)O)C(=O)OC2	-76.7*
COC(=O)C1(Cc2ccccc2F)NC(=O)CC2CCC1N2Cc1ccccc1 (configuration not stated)	-77.3*
CCc1ccc(CNC(=O)c2c(O)c3cccnc3n(-c3cccc(F)c3)c2=O)cc1	39.3
CCN1c2cc(C)ccc2-n2cccc2C12CCN(S(=O)(=O)c1ccccc1)CC2	-78.7*
CCOc1ccc(NC(=O)C(=O)NCCc2sc(-c3ccc(F)cc3)nc2C)cc1	-3.7
Cc1cccc(NC(=O)CN2CCC3(CC2)N=C(c2ccc(C)c(C)c2)C(=O)N3)c1	-9.9
CCOC(=O)c1c(-c2ccccc2)noc1C(C)=O	20.2
CCc1csc(CNC2CCN(CC(C)C)CC2)n1	0.4
Cc1cc2nc(CCNC(=O)c3cnc(-c4ccc(Cl)cc4)nc3)[nH]c2cc1C	-94.8*
COc1ccc(C)cc1S(=O)(=O)NCCc1sc(-c2cccc(F)c2)nc1C	59.1
O=C1NC(=O)C(Cc2ccccc2F)(C2CCNCC2)N1 (configuration not stated)	-2.5
Cc1ccc(Nc2nc(C(=O)Nc3ccc4c(c3)OCCO4)nc3ccccc23)cc1	-56.0
O=C(Nc1ccc(OC(F)(F)F)cc1)c1cnn(-c2ccc(Cl)cc2)c1C(F)(F)F	-86.3*
Cc1cccc(COC2COC3(CCN(C(=O)c4ccoc4)CC3)C2)n1 (configuration not stated)	-46.1
CC(C)CCN1C2(CCN(C(=O)Cc3cccnc3)C2)c2ccccc2S1(=O)=O (configuration not stated)	-8.3
COc1ccc(F)c([C@@H]2NC(=O)CC[C@H]2NCc2cn[nH]c2-c2ccccc2)c1	-0.7
O=C(Nc1ccc(NS(=O)(=O)c2ccc(Oc3ccccc3)cc2)cc1)c1ccccc1	3.9
COCCN(Cc1ccccc1F)Cc1cccc2c1OCO2	52.0
NC(=O)N1CCC2O[C@H](COCC(=O)N3CCCC3)CCC21 (some centres not stated)	-2.5
